Results with a measured potency or affinity are listed apart. The source made the active and inactive calls. The rule behind the calls is not given here.
Test: Vero 76 cell viability after compound exposure – Vero 76 cells, synthesized analogs, cytotoxicity control for West Nile virus antiviral project, SAR follow-up (AID 2414)
Settings: Vero 76 cells viability, cytotoxicity CC50; series mostly up to 66.6 µM
In the case of `COc1ccc(-c2csc(N(C)C(=O)c3ccccc3Cl)n2)cc1`, the outcome is reported as “inactive”.
For `OC1c2c(F)cccc2N=C2CCCN21` (centres undefined), the outcome was “inactive”.
With `O=c1c2cc(Cl)cc(Cl)c2nc2n1CCC2` the outcome was “inactive”.
With `O=c1c2c(F)cccc2nc2n1CCC2` the outcome was “inactive”.
With `OC1c2c(F)cccc2N=C2CCCCCN21` (centres undefined) the outcome was “inactive”.
With `COc1ccc(-c2csc(N(CCCBr)C(=O)c3ccccc3Cl)n2)cc1` the outcome was “inactive”.
In the case of `COc1ccc(Cn2nc(C)cc2OC(=O)c2ccccc2)cc1`, the outcome is reported as “inactive”.
For `CCCN(C(=O)c1ccccc1Cl)c1nc(-c2ccc(OC)cc2)cs1`, the outcome was “inactive”.
For `COc1ccc(-c2csc(N(Cc3ccccc3)C(=O)c3ccccc3Cl)n2)cc1`, the outcome was “inactive”.
For `O=C(CSc1nc2ccc(F)cc2c(=O)n1-c1ccccc1)Nc1ccc2c(c1)CCC2`, the outcome was “inactive”.
In the case of `O=C(CSc1nc2ccccc2c(=O)n1-c1ccc(F)cc1)Nc1ccc2c(c1)OCCO2`, the outcome is reported as “inactive”.
In the case of `Nc1ccc2nc3n(c(=O)c2c1)CCC3`, the outcome is reported as “inactive”.
With `O=[N+]([O-])c1ccc2c(c1)C(O)N1CCCC1=N2` (centres undefined) the outcome was “inactive”.
In the case of `COc1ccc(Cn2nc(C)cc2OC(=O)c2c(F)ccc(C)c2F)cc1`, the outcome is reported as “inactive”.
With `O=c1c2cc([N+](=O)[O-])ccc2nc2n1CCC2` the outcome was “inactive”.
For `CC(=O)Nc1ccc2nc3n(c(=O)c2c1)CCC3`, the outcome was “inactive”.
For `OC1c2cc(I)ccc2N=C2CCCN21` (centres undefined), the outcome was “inactive”.
With `O=c1c2cc(I)ccc2nc2n1CCC2` the outcome was “inactive”.
In the case of `Cc1cc(OC(=O)c2c(F)cccc2F)n(Cc2ccccc2)n1`, the outcome is reported as “inactive”.
With `COc1ccccc1NC(=O)CSc1nc2ccccc2c(=O)n1-c1ccc(F)cc1` the outcome was “inactive”.
In the case of `Cc1cccc2nc3n(c(=O)c12)CCC3`, the outcome is reported as “inactive”.
For `O=C(CSc1nc2cccc(F)c2c(=O)n1-c1ccccc1)Nc1ccc2c(c1)CCC2`, the outcome was “inactive”.
In the case of `OC1c2c(F)cccc2N=C2CCCCN21` (centres undefined), the outcome is reported as “inactive”.
For `COc1ccc(NC(=O)CSc2nc3ccccc3c(=O)n2-c2ccc(F)cc2)cc1`, the outcome was “inactive”.
For `Cc1cccc2c(=O)n3c(nc12)CCC3`, the outcome was “inactive”.
For `OC1c2cc(Cl)cc(Cl)c2N=C2CCCN21` (centres undefined), the outcome was “inactive”.
In the case of `O=C(CSc1nc2ccccc2c(=O)n1-c1ccc(F)cc1F)Nc1ccc(N2CCOCC2)cc1`, the outcome is reported as “inactive”.
With `CCCCN(C(=O)c1ccccc1Cl)c1nc(-c2ccc(OC)cc2)cs1` the outcome was “inactive”.
With `CC1CC(C)CN(C(=O)CSc2nc3ccccc3c(=O)n2-c2ccc(F)cc2)C1` (centres undefined) the outcome was “inactive”.
For `CC1(O)c2cc(Br)ccc2N=C2CCCN21` (centres undefined), the outcome was “inactive”.
With `Cc1ccc2nc3n(c(=O)c2c1)CCC3` the outcome was “inactive”.
With `COc1ccc(Cn2nc(C)cc2OC(=O)c2c(F)cccc2F)cc1` the outcome was “inactive”.
With `O=c1c2cccc(Cl)c2nc2n1CCC2` the outcome was “inactive”.
For `OC1c2cc(Br)ccc2N=C2CCCCN21` (centres undefined), the outcome was “inactive”.

— PubChem BioAssay AID2414 (Southern Research Specialized Biocontainment Screening …, 2010)
